Consider twelve molecules from PubChem BioAssay (Tox21).

The nature of test [1]: qHTS assay to identify small molecule agonists of H2AX (AID 1224845; active means well fitted activation curve with a large enough effect in the signal ratio in the repeat runs, not every such curve was filed as active; the % refers to the signal ratio). The procedure, abridged: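 Phospho-H2AX Ser139 measured by HTRF (ex 320 nm; em 665 and 620 nm) after 24 hr antibody incubation. Compounds, 15 concentrations, 0.76% DMSO, were applied to CHO-K1 cells for 3hr at 37C before lysis.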
(In general: In qHTS, concentration-response curves come from the screen itself.)

A short description of test [2]: qHTS assay to identify small molecule antagonists of the estrogen related receptor (ERR) signaling pathway from Tox21 library (AID 1224848). Further: nearly all actives have a fitted effect of over 50% in size. Further: potency means the concentration at half of the fitted maximal effect. The gist of the method: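 ERR cell line, 2,000 cells/well. 6 h settle, then compound (DMSO) added; 18 h at 37 C; ONE-Glo luminescence after 30 min RT.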
Test [3] is described as follows: qHTS assay to identify small molecule agonists of the estrogen related receptor (ERR) signaling pathway from Tox21 library (AID 1224849; calls by dose curve; further: nearly all actives have a fitted effect of over 15% in size). The conditions noted are these: ERR reporter cell line, ONE-Glo luciferase, 18 h; at 92.4 µM (top of the series) unless noted. The gist of the method:
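Luciferase activity in ERR pathway reporter cells served as the agonist readout; exposure lasted 18 h at 37 C, with ONE-Glo detection after 30 min at room temperature.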

The nature of test [4]: qHTS RealTime-Glo MT Cell Viability Assay in HepG2 cells - 40 hour (AID 1224870). Further: nearly all actives have a fitted effect of over 50% in size. The procedure, abridged: (§1)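 Real-time viability: cells seeded at 600 per well together with NanoLuc and cell-permeant prosubstrate, compounds added after 5 h incubation. Luminescence tracked at 0, 8, 16, 24, 32 and 40 h of exposure.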
Test [5] in a line: qHTS RealTime-Glo MT Cell Viability Assay in HEK293 cells - 16 hour (AID 1224872). Further: nearly all actives have a fitted effect of over 50% in size. Further: potency means the concentration at half of the fitted maximal effect. The procedure, abridged:
(§2)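 Cells + reagent dispensed (600 cells/well, HEK293) → 5 h at 37 C/5% CO2 → 23 nL compound in DMSO pinned → 40 h at 37 C → luminescence read at 0, 8, 16, 24, 32, 40 h.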

The nature of test [6]: qHTS RealTime-Glo MT Cell Viability Assay in HepG2 cells - 8 hour (AID 1224873). Further: nearly all actives have a fitted effect of over 55% in size. The gist of the method: as §1
Test [7] can be described thus: A CellTox Green Cytotoxicity Assay to monitor cytotoxicity in HEK293 cells - 24 hour (AID 1224875). Further: nearly all actives have a fitted effect of over 45% in size. Further: potency means the concentration at half of the fitted maximal effect. The gist of the method: (§3)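 Real-time, in one plate: 600 HEK293 cells/well with dead-cell DNA dye, pinned compound after 5 h, 37 C incubation over 40 h; viable cells give no appreciable fluorescence.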
A short description of test [8]: A CellTox Green Cytotoxicity Assay to monitor cytotoxicity in HepG2 cells - 16 hour (AID 1224876). Further: nearly all actives have a fitted effect of over 45% in size. Further: potency means the concentration at half of the fitted maximal effect. The procedure, abridged: (§4)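 Cytotoxicity was tracked as dead-cell DNA fluorescence in HepG2 cells treated with test compounds at 37 C; each time-point value comes from one kinetic series spanning 0, 8, 16, 24, 32 and 40 h.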
Test [9] can be described thus: qHTS RealTime-Glo MT Cell Viability Assay in HepG2 cells - 32 hour (AID 1224877). Further: nearly all actives have a fitted effect of over 55% in size. The procedure, abridged:
(§5)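 Real-time, nonlytic viability: 600 HepG2 cells/well mixed with NanoLuc enzyme plus prosubstrate; 5 h settle, compound (DMSO) added by pintool; luminescence monitored over 40 h at 37 C.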

A short description of test [10]: A CellTox Green Cytotoxicity Assay to monitor cytotoxicity in HepG2 cells - 24 hour (AID 1224878). Further: nearly all actives have a fitted effect of over 45% in size. Further: potency means the concentration at half of the fitted maximal effect. The procedure, abridged:
as §4

Test [11] is described as follows: A CellTox Green Cytotoxicity Assay to monitor cytotoxicity in HepG2 cells - 40 hour (AID 1224879). Further: nearly all actives have a fitted effect of over 40% in size. Further: potency means the concentration at half of the fitted maximal effect. The procedure, abridged:
as §4

Test [12] can be described thus: qHTS RealTime-Glo MT Cell Viability Assay in HEK293 cells - 0 hour (AID 1224880). Further: top concentration of the series differs between compounds; nearly all actives have a fitted effect of over 45% in size. The gist of the method:
(§6)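 Kinetic, non-lysing viability readout. Seed HEK293 (600/well) with reagent, incubate 5 h at 37 C/5% CO2, pin 23 nL compound in DMSO, incubate at 37 C, read luminescence at 0, 8, 16, 24, 32, 40 h.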

Test [13] in a line: qHTS assay to identify small molecule agonists of H2AX - cell viability counter screen (AID 1224847; calls by dose curve; further: nearly all actives have a fitted effect of over 30% in size; further: potency means the concentration at half of the fitted maximal effect). The gist of the method: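 Viability of CHO-K1 (wild type) cells after 3 hr compound exposure was measured by CellTiter-Glo luminescence.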
Test [14] can be described thus: qHTS RealTime-Glo MT Cell Viability Assay in HEK293 cells - 32 hour (AID 1224868). Further: nearly all actives have a fitted effect of over 50% in size. Further: potency means the concentration at half of the fitted maximal effect. The procedure, abridged:
as §2

Test [15] is described as follows: A CellTox Green Cytotoxicity Assay to monitor cytotoxicity in HEK293 cells - 0 hour (AID 1224869). Further: nearly all actives have a fitted effect of over 50% in size. The gist of the method: as §3
Test [16] can be described thus: A CellTox Green Cytotoxicity Assay to monitor cytotoxicity in HEK293 cells - 40 hour (AID 1224871). Further: nearly all actives have a fitted effect of over 45% in size. Further: potency means the concentration at half of the fitted maximal effect. The procedure, abridged:
as §3

Test [17] can be described thus: qHTS RealTime-Glo MT Cell Viability Assay in HEK293 cells - 40 hour (AID 1224874). Further: nearly all actives have a fitted effect of over 50% in size. Further: potency means the concentration at half of the fitted maximal effect. The conditions noted are these: RealTime-Glo luminescence; max response: hits give low values. The procedure, abridged:
as §6

Test [18] in a line: qHTS RealTime-Glo MT Cell Viability Assay in HepG2 cells - 24 hour (AID 1224867). Further: nearly all actives have a fitted effect of over 50% in size. The procedure, abridged:
as §5

The nature of test [19]: qHTS assay to identify small molecule agonists of the hypoxia (HIF-1) signaling pathway (AID 1224846; active means well fitted activation curve with a large enough effect in the signal ratio in the repeat runs, not every such curve was filed as active; the % refers to the signal ratio). The gist of the method: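 ME-180 HRE-bla reporter cells; compounds in DMSO, 17 h at 37C; read-out beta-lactamase via CCF4-AM FRET.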

Structures are written as SMILES. “And” between values parts separate entries of the source, which are not always exact repeats. Equal values may be shown once. Unmarked numbers belong to inactive results. Results filed as inconclusive are left out. The source made the active and inactive calls. Unless noted, the call rests on the fitted dose curve; in most records, active means well fitted curve in the direction sought with a large enough effect in the repeat runs; inconclusive means weak or mixed curves; inactive means no such curve, though single readings can be large; an effect the other way counts as inactive or inconclusive.
On the % scale 0 is the no-effect control and ±100 the full control effect.

Consider `Clc1ccc(-c2ccc(Cl)c(Cl)c2Cl)c(Cl)c1Cl`, for which the Potency result in [1], in test [2], in [4], in test [5], in test [6] and in test [7] was “inactive” each time. The Potency entry in test [8], in [9], in [10], in test [11] and in test [12] was “inactive” in each case. Besides, the activity change, positive = activation in [3] is 6.41%.
With `Nc1ccccc1C(=O)Oc1ccc2ccccc2c1`, in test [13], the Potency was 80 µM (active). In addition, the Potency result in test [14], in test [15], in [4], in test [16], in test [7] and in test [8] was “inactive” throughout. Besides, the Potency result in test [9] and in test [12] was “inactive” in each case. For the same molecule, the max response in test [17] is -20.2%.
`ClC(Cl)=C(c1ccc(Cl)cc1)c1ccc(Cl)cc1`: the Potency result in [2], in [15], in test [4], in test [6], in [7] and in test [8] was “inactive” in each case. Besides, the Potency result in test [9], in [10], in test [11] and in test [12] was “inactive” throughout. Also, the activity change, positive = activation in test [3] was -26.1% and 7.66%. Further, the Potency was 43.6 µM (active) in test [16] and 56.3 µM (active) in [5].
With `CC1(C)CC/C(=C/c2ccc(Cl)cc2)C1(O)Cn1cncn1` (stereo unspecified), the Potency result in test [18], in test [15], in [4], in test [6], in test [7] and in test [8] was “inactive” each time. The Potency entry in test [9] and in test [12] was “inactive” each time.
On to `Fc1ccc(Oc2ccnc3cc(Cl)cc(Cl)c23)cc1`, for which the Potency entry in test [1], in [18], in test [4], in test [16], in [6] and in [7] was “inactive” throughout. The Potency result in test [8], in test [9], in test [10] and in test [12] was “inactive” throughout. The figures for the Potency in [14], in test [5] and in test [17] were 11 µM (active), 7.76 µM (active) and 9.77 µM (active), respectively.
For the molecule `CC[C@H]1C[C@@H]2C[C@H]3c4[nH]c5ccc(OC)cc5c4CCN(C2)[C@@H]13`, the Potency result in test [13], in test [15], in [16], in test [5], in test [6] and in test [7] was “inactive” in each case. Further, the Potency result in [8], in test [9] and in test [12] was “inactive” in each case. Also, the Potency was 30.1 µM (active) in test [2], 54 µM (active) in test [10] and 54 µM (active) in test [11]. Besides, the activity change, positive = activation in test [3] is -44.1%.
Regarding `O=C(CCl)Nc1ccccc1`, the Potency entry in [13], in test [18], in test [15], in test [4], in [6] and in test [7] was “inactive” in each case. For the same molecule, the Potency entry in test [9], in test [10] and in [12] was “inactive” in each case. Besides, the figures for the Potency in test [2] and in [17] were 19.3 µM (active) and 38.9 µM (active), respectively. Further, the activity change, positive = activation in test [3] is -72.1%.
Take `O=[N+]([O-])c1c2ccccc2cc2ccccc12`: the Potency result in test [2], in test [18], in test [14], in test [15], in [4] and in test [5] was “inactive” in each case. Further, the Potency entry in [6], in test [9] and in test [12] was “inactive” throughout. The Potency in test [16] was 5.43 µM (active); in [7] it was 5.43 µM (active); in test [8], 1.08 µM (active); in test [11], 60.9 µM (active). Besides, the max response in test [17] was 1.8%.
Consider `[Cl][Sb]([Cl])[Cl]`, for which the Potency entry in test [13], in [18], in test [15], in test [4], in test [5] and in test [6] was “inactive” in each case. For the same molecule, the Potency entry in [7], in test [8], in test [9], in test [10] and in [12] was “inactive” throughout. Further, the Potency in [16] was 24.5 µM (active).
On to `CC(Cc1ccc(C(C)(C)C)cc1)CN1C[C@@H](C)O[C@@H](C)C1` (stereo partly specified), for which the Potency was 63.5 µM (active) in test [13], 49 µM (active) in test [16] and 49 µM (active) in test [7]. Further, the activity change, positive = activation in [3] is -8.81%. Besides, the Potency result in test [18], in [14], in test [15], in test [4], in [6] and in [9] was “inactive” each time. For the same molecule, in [12], the Potency entry was “inactive”.
For `CCCCOCN(C(=O)CCl)c1c(CC)cccc1CC`, the molecule was called inactive in test [19]. Also, the Potency in [13] is 101 µM (active); in test [2] it was 27.3 µM (active). Further, the activity change, positive = activation in test [3] is -62.9%. The Potency result in test [14], in test [15], in [4], in test [5], in [6] and in test [7] was “inactive” each time. For the same molecule, the Potency result in [8], in test [10] and in test [12] was “inactive” each time. Further, in test [17], the max response is -10.8%.
As to `ClC1=C(Cl)C2(Cl)C3C(Cl)C=CC3C1(Cl)C2(Cl)Cl` (stereo unspecified), the Potency in [13] is 113 µM (active); in test [14], 49.2 µM (active) and 49 µM (active); in test [16] it was 55.2 µM (active) and 49 µM (active); in [5], 43.8 µM (active) and 43.6 µM (active); in [17] it was 49.2 µM (active) and 49 µM (active); in test [7], 49.2 µM (active) and 49 µM (active). Also, the Potency entry in [15], in [4] and in [12] was “inactive” throughout.
